According to PubChem BioAssay (Tox21):
Inconclusive results are not listed. Calls of active or inactive are those of the source. Unless noted, calls come from the whole dose curve.

Tests used:
[1] = Nuclear factor erythroid 2-related factor 2/antioxidant responsive element (Nrf2/ARE) small molecule agonists: qHTS cell viability counter screen in human keratinocytes (AID 1919968; active = well fitted curve in the direction sought with a large enough effect in the repeat runs; an effect the other way counts as inactive or inconclusive; note: nearly all actives have a fitted effect of over 55% in size)
In short: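 CellTiter-Fluor fluorescence, read 1 h after reagent, gave viability in the same wells as the ARE-luciferase assay. KeratinoSens cells (1,500/well) had 23 h compound exposure at 37 C/5% CO2 following 5 h plating.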

[2] = Nuclear factor erythroid 2-related factor 2/antioxidant responsive element (Nrf2/ARE) small molecule agonists: luciferase reporter gene qHTS assay in human keratinocytes (AID 1919969); note: nearly all actives have a fitted effect of over 35% in size
[3] = target: Gonadotropin-releasing hormone receptor (Homo sapiens) (UniProt P30968); assay: Human gonadotropin-releasing hormone receptor (GnRHR) small molecule agonists, calcium flux assay in GnRHR-HEK293 cells (AID 1920063); note: nearly all actives have a fitted effect of over 35% in size
Chain of Gonadotropin-releasing hormone receptor (Homo sapiens) (P30968 whole entry, looked up): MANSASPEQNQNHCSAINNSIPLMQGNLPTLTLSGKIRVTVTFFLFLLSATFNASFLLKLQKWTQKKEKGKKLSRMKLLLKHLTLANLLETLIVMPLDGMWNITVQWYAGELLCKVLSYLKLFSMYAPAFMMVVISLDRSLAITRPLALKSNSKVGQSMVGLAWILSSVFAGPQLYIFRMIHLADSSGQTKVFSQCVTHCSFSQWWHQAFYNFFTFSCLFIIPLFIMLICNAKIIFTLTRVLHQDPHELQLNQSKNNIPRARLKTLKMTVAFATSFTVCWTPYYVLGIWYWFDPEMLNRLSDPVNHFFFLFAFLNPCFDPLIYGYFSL
In short: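 Agonist mode: compounds at 15 concentrations, in triplicate, went onto calcium dye-loaded GnRHR-HEK293 cells. Intracellular calcium was then followed as 480/540 nm fluorescence at 1 s intervals over 3 min.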

[4] = target: KiSS-1 receptor (Homo sapiens) (UniProt Q969F8); assay: Human kisspeptin (KISS1R) small molecule agonists, calcium flux assay in KISS1R-HEK293 cells (AID 1920064; active = well fitted curve in the direction sought with a large enough effect in the repeat runs; an effect the other way counts as inactive or inconclusive)
Chain of KiSS-1 receptor (Homo sapiens) (Q969F8 whole entry, looked up): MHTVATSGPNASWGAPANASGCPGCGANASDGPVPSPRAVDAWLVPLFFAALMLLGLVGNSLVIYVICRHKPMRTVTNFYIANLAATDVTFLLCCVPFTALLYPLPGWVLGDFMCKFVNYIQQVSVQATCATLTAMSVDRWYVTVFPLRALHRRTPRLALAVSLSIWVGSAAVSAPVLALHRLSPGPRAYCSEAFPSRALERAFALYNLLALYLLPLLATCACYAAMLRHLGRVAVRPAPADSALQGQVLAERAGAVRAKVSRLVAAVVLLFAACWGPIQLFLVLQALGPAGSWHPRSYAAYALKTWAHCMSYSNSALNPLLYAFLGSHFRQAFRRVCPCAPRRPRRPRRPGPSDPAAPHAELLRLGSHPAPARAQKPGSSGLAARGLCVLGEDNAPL
In short: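 Agonist mode: intracellular calcium rise tracked at 1 s intervals over 3 min (480/540 nm) immediately after compound addition to dye-loaded KISS1R-HEK293 stable cells. Each compound tested at 15 concentrations in triplicate.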

[5] = p53 small molecule agonists, cell-based qHTS assay with rat liver microsomes (AID 1963578)
In short: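 Compound in DMSO added to p53RE-bla cells 5 h post-plating; rat microsomes/NADPH 0.5 mg/mL final; 16 h, 37 C; LiveBLAzer 2 h RT.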

[6] = p53 small molecule agonists, cell-based qHTS assay with rat liver microsomes: qHTS cell viability counter screen (AID 1963580); note: nearly all actives have a fitted effect of over 45% in size
In short: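 After the beta-lactamase ratio was read, CellTiter-Glo was added to the same wells and luminescence measured at 30 min; cells had been treated 16 h at 37 C with compounds, rat liver microsomes and NADPH (0.5 mg/mL final each).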

[7] = p53 small molecule agonists, cell-based qHTS assay: qHTS cell viability counter screen (AID 1963581); note: nearly all actives have a fitted effect of over 45% in size
In short: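 Counter screen read by CellTiter-Glo luminescence (ATP content, 30 min at room temperature), run in the same wells as the beta-lactamase reporter read. HCT-116 p53RE-bla cells saw compounds for 16 h at 37 C.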

[8] = p53 small molecule agonists, cell-based qHTS assay (AID 1963582; active = well fitted activation curve with a large enough effect in the signal ratio in the repeat runs, not every such curve was filed as active; the % refers to the signal ratio)
In short: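 Read-out is beta-lactamase FRET fluorescence after 2 h at room temperature with LiveBLAzer B/G substrate. p53 response element-bla cells were treated 16 h at 37 C with compounds in DMSO, added 5 h after seeding.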

[9] = target: 5-hydroxytryptamine receptor 2A (Homo sapiens) (UniProt P28223); assay: 5-hydroxytryptamine receptor 2A (HTR2A) small molecule antagonists, cell-based qHTS assay (AID 1963586); note: nearly all actives have a fitted effect of over 45% in size
Chain of 5-hydroxytryptamine receptor 2A (Homo sapiens) (P28223 whole entry, looked up): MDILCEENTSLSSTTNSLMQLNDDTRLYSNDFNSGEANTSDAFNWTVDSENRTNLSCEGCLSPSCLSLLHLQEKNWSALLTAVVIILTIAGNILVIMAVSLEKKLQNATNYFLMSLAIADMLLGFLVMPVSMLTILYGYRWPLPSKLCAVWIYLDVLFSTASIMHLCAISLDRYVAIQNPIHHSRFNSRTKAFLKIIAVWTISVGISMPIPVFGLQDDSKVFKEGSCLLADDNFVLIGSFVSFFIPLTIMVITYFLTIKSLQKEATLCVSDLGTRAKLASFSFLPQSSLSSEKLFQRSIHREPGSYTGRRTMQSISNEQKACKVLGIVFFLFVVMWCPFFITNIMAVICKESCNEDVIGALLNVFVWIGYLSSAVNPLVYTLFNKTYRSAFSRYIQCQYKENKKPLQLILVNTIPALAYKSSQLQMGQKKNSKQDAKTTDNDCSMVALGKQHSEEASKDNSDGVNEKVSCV
In short: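 CHO cells stably expressing human HTR2A were plated for 18 h at 37 C, then loaded with calcium dye for 1 h. Compounds were preincubated 5 min at room temperature before DOI (4 nM solution) was added. Kinetic fluorescence was read for 3 min.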

[10] = target: 5-hydroxytryptamine receptor 2A (Homo sapiens) (UniProt P28223); assay: 5-hydroxytryptamine receptor 2A (HTR2A) small molecule agonists, cell-based qHTS assay (AID 1963587); note: nearly all actives have a fitted effect of over 30% in size
In short: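 CHO cells stably expressing human HTR2A, plated 18 h, loaded with calcium dye 1 h at 37 C. Agonist mode: compounds added and intracellular calcium fluorescence recorded kinetically for 2 min at 1 sec intervals.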

[11] = target: Muscarinic acetylcholine receptor M1 (Homo sapiens) (UniProt P11229); assay: Cholinergic receptor muscarinic 1 (CHRM1) small molecule antagonists, cell-based qHTS assay (AID 1963588); note: nearly all actives have a fitted effect of over 40% in size
Chain of Muscarinic acetylcholine receptor M1 (Homo sapiens) (P11229 whole entry, looked up): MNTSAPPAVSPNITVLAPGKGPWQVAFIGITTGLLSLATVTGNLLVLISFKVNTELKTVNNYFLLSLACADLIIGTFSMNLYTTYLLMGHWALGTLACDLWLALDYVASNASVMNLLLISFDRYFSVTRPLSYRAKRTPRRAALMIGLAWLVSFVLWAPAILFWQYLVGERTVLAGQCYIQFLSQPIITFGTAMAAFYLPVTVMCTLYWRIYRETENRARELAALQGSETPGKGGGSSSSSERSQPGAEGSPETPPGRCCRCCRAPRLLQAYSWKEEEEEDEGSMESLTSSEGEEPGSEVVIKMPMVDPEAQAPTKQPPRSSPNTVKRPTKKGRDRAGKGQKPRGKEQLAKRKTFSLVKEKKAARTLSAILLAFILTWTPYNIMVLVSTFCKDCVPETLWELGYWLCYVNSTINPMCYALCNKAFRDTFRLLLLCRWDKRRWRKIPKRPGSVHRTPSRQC
In short: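 Compounds were tested at 15 concentrations in three independent runs. Dye-loaded CHRM1-CHO cells were exposed 5 min at room temperature before stimulation by acetylcholine added at 50nM. Intracellular calcium was read kinetically on FDSS for 3 min.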

[12] = target: Muscarinic acetylcholine receptor M1 (Homo sapiens) (UniProt P11229); assay: Cholinergic receptor muscarinic 1 (CHRM1) small molecule agonists, cell-based qHTS assay (AID 1963589); note: nearly all actives have a fitted effect of over 35% in size
In short: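 Agonist-mode calcium-flux screen: compounds at 15 concentrations, three independent runs, were pin-transferred onto dye-loaded human CHRM1-CHO cells. Fluorescence was then recorded kinetically every second over minutes.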

[13] = cAMP Responsive Elements (CRE) small molecule agonists, cell-based qHTS assay (AID 1963590)
In short: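 Agonist mode: compound added to CRE-bla HEK 293T cells (2,000/well, 18 h after plating) for 3 h at 37 C/5% CO2. Reporter activity detected via FRET beta-lactamase substrate, 2 h room-temperature loading.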

[14] = cAMP Responsive Elements (CRE) small molecule antagonists, cell-based qHTS assay (AID 1963591; active = well fitted inhibition curve with a large enough effect in the signal ratio in the repeat runs, not every such curve was filed as active; the % refers to the signal ratio)
In short: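 Antagonist mode: compounds are added alongside the adenylyl cyclase activator NKH477 (0.25 uM final) to CRE-bla HEK293T cells for 3 h. LiveBLAzer FRET substrate, 2 h at room temperature, reports bla expression.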

[15] = target: Beta-2 adrenergic receptor (Homo sapiens) (UniProt P07550); assay: Adrenergic beta2 receptor (ADRB2) small molecule antagonists, cell-based qHTS assay (AID 1963592); note: series mostly up to about 92 µM; nearly all actives have a fitted effect of over 50% in size
Chain of Beta-2 adrenergic receptor (Homo sapiens) (P07550 whole entry, looked up): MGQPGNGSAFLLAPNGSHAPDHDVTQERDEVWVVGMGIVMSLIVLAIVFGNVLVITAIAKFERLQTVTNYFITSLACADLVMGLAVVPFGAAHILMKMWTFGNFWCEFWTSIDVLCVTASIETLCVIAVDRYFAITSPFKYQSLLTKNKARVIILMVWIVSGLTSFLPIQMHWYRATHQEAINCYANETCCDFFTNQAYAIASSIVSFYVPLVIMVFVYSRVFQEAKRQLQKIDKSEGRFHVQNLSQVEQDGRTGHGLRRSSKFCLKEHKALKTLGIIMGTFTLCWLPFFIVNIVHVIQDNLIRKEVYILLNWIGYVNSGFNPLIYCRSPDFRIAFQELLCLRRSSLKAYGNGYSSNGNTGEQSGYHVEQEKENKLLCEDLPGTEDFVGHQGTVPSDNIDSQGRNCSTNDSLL
In short: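 Assay format: CHO-ADRB2 cells, 18-20hr seeding at 37C/5% CO2, then compound plus 1nM isoproterenol agonist mix for 0.5hr RT. Homogeneous time-resolved fluorescence cAMP detection after 1hr, expressed as 665/615 nm ratio.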

[16] = target: Beta-2 adrenergic receptor (Homo sapiens) (UniProt P07550); assay: Adrenergic beta2 receptor (ADRB2) small molecule agonists, cell-based qHTS assay (AID 1963593);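 note: CHO cells stably overexpressing human ADRB2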
In short: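 CHO cells stably over-expressing ADRB2 were plated overnight at 37C, then dosed with compounds plus a stimulation mix containing 100uM IBMX and 25uM Ro-20-1724 for 0.5hr at room temperature. cAMP was measured by HTRF competition, 1hr.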

[17] = p53 small molecule agonists, cell-based qHTS assay with human liver microsomes: qHTS cell viability counter screen (AID 1963579); note: nearly all actives have a fitted effect of over 45% in size
In short: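 HLM-supplemented (0.5 mg/mL final) and NADPH-supplemented (0.5 mg/mL final) p53RE-bla cultures, 4,000 cells per well, were dosed with compounds in DMSO for 16 h at 37 C; luminescent ATP detection (CellTiter-Glo, 30 min, room temperature) quantified surviving cells.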

[18] = target: D(2) dopamine receptor (Homo sapiens) (UniProt P14416); assay: Dopamine D2 receptor (DRD2) small molecule agonists, cell-based qHTS assay (AID 1963594); note: nearly all actives have a fitted effect of over 35% in size
Chain of D(2) dopamine receptor (Homo sapiens) (P14416 whole entry, looked up): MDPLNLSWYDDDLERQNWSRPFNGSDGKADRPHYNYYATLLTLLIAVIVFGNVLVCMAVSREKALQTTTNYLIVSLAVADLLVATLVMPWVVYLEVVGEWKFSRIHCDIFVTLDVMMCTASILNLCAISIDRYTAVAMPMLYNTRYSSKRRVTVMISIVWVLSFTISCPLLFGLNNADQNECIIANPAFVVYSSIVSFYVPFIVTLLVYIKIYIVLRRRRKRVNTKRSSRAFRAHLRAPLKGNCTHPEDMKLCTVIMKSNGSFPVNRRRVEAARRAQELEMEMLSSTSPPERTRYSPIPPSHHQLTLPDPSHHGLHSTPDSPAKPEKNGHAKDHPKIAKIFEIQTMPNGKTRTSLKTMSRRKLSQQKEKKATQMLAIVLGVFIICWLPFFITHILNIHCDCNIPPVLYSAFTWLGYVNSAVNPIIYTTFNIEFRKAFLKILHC
In short: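 HEK293 cells stably expressing human DRD2, pre-treated with PDE inhibitor Ro20-1724 (0.1 mM final) and compound 10 min at room temperature, then stimulated with NKH477 (200nM […]) for 30 min. cAMP read by HTRF (665/620 nm).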

[19] = target: D(2) dopamine receptor (Homo sapiens) (UniProt P14416); assay: Dopamine D2 receptor (DRD2) small molecule antagonists, cell-based qHTS assay (AID 1963595; active = well fitted inhibition curve with a large enough effect in the signal ratio in the repeat runs, with a control signal flat; the % refers to the signal ratio)
In short: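 HEK293 cells stably expressing DRD2, preincubated with 0.1 mM Ro20-1724 and compounds 10 min, were stimulated with 200 nM NKH477 plus 12 nM quinpirole for 30 min at room temperature; cAMP measured by HTRF (665/620 nm).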

Measured: Potency

CCOCC(O)COc1ccc(NC(=O)CC[S+](C)C)cc1 (stereo unspecified)
inactive: [1] | [2] | [3] | [4] | [5] | [6] | [7] | [8] | [9] | [10] | [11] | [12] | [13] | [14] | [15] | [16]

C1CCN(CN2CCCCC2)CC1
inactive: [1] | [2] | [3] | [4] | [5] | [17] | [6] | [9] | [10] | [11] | [12] | [13] | [14] | [15] | [16]

CC(=O)OCC(=O)[C@@]1(O)CCC2C3CCC4=CC(=O)CC[C@]4(C)C3[C@@H](O)C[C@@]21C (stereo partly specified)
inactive: [1] | [2] | [3] | [4] | [5] | [6] | [7] | [8] | [9] | [10] | [11] | [13] | [14] | [15] | [16] | [18] | [19]

CC1=CC[C@H](C(C)C)C=C1
inactive: [1] | [2] | [3] | [4] | [5] | [17] | [6] | [7] | [9] | [10] | [11] | [12] | [13] | [14] | [15] | [16] | [18] | [19]
